mHTT CaM bind – mutant huntingtin-calmodulin interaction inhibitors – biochemical, AlphaScreen, primary screen | 190,000 tested, 3.6% active | inhibition, % at 15 µM | AID 1671202, 2021 | AlphaScreen His-mHTT/GST-CaM binding, luminescence
Pf apPOL inh – Pf-apPOL inhibitors, biochemical, fluorescence. Plasmodium falciparum apicoplast DNA polymerase (apPOL). Recombinant Pf-apPOL, molecular beacon fluorescence, 1.5 h. inhibition, % at 10 µM. 210,000 tested, 0.25% active. AID 1794808, 2022
Each line names hits and unclear results; the compound was inactive in the other large screens. Hits are enriched below; roughly 3.6% of the tested compounds scored in any of these assays. Cut-off read from the data, not from the text of the source: active = inhibition above about 50%; inactive = the rest.

O=C(c1ccccc1)N1CCCN(c2cc(-c3ccc4c(c3)OCO4)[nH]n2)CC1	none
O=C(c1cc2ccccc2o1)N1CCN=C1SCc1ccccc1	none
O=C(O)C1C2C=CC(C2)C1C(=O)Nc1ncccc1O (configuration not stated)	Pf apPOL inh 80
O=C(CCNS(=O)(=O)c1ccc(Br)s1)NCCc1ccc(Cl)cc1	none
COc1ccc2c(C)nc(Nc3nc4ccccc4c(=O)[nH]3)nc2c1	none
Cc1ccc(COC2CCCN(C(=O)Nc3ccc(C)cc3)C2)cc1 (configuration not stated)	none
CN1c2ccccc2C(=O)NC12CCN(C(=O)NCCc1ccccc1)CC2	none
CCOC(=O)N1CCN(c2ccccc2)CC1	none
O=c1c2c([nH]c3ccccc13)CCCC2	none (no result: mHTT CaM bind)
CCN(C)C(=O)c1ccccc1N1CCC(NC(=O)c2ccccc2F)CC1	none
CCC1(C)CC(C(O)CNCc2ccc(OC)c(OC)c2)CCO1 (configuration not stated)	none
O=C(NN1CCOCC1)c1cccc(Br)c1	none
Clc1nc(C(Cl)(Cl)Cl)nc2ccccc12	mHTT CaM bind 100
CC(C)=CCC/C(C)=C/CC(C)(C)CNCCN1CCNCC1	mHTT CaM bind 85
O=c1c([N+](=O)[O-])c(O)c2ccccc2n1-c1ccccc1	none
CC(C)COc1ccc(C(=O)NC(CC(=O)O)c2ccccc2)cc1 (configuration not stated)	none
COc1ccc(CCNC(=O)c2nc(-c3cccc(F)c3)n3c2CCCCC3)cc1OC	mHTT CaM bind 51
COc1ccc(C(=O)N2CCCC(c3ccnc(Nc4cccc(F)c4)n3)C2)c(OC)c1 (configuration not stated)	none
O=C(/C=C/c1ccc(-c2ccc([N+](=O)[O-])cc2)o1)c1ccco1	none
CCCc1cc(C2CCCN2C(=O)Nc2ccc(CC(=O)OCC)cc2)no1 (configuration not stated)	none
O=C(O)c1ccc(Cl)c(N=Cc2cc(Br)cc(Br)c2O)c1	none
COc1ccc(C2=CC(c3ccccc3)SC(N)=N2)cc1 (configuration not stated)	none (no result: Pf apPOL inh)
CCCC(=O)N1CCCC1c1nc2cc(-c3ccc(N(C)C)cc3)ccc2o1 (configuration not stated)	mHTT CaM bind 86
CC(C)CN1CCn2cc(C(=O)N3CCN(c4ccc(F)cc4)CC3)nc2C1	mHTT CaM bind 91.4
COc1ccc(NC(=O)CSc2nc3c(c(=O)n2C)SC(C)C3)c(OC)c1 (configuration not stated)	none
COc1ccc(C(Nc2cccc(C)n2)c2ccc3ccc(C)nc3c2O)cc1C (configuration not stated)	mHTT CaM bind 89
CCC(C)Nc1nc(C)nc2c1c(C)nn2-c1ccccc1 (configuration not stated)	mHTT CaM bind 99
O=C(Nc1ccccc1Cl)N1CCC(N2CCN(Cc3ccccc3)C2=O)CC1	none
O=C(/C=C/c1ccc(-c2ccccc2)o1)c1ccco1	none
COc1ccc2c(c1)SC1=NC(c3ccccc3)(C(F)(F)F)NC(=O)N12 (configuration not stated)	none
Cc1ccc(C)n1-c1ccc(Cl)c(C(=O)NN)c1	none
CNc1cc(-n2nc(C)cc2-c2ccccc2)ncn1	none
COc1cc(NC(=O)N2c3ccccc3Sc3ccccc32)cc(OC)c1	none
COc1ccc(CN2CCc3c([nH]c4ccccc34)C2)cc1C	none
Cc1[nH]nc(-c2ccc(OC(C)C)cc2O)c1Oc1ccccc1	mHTT CaM bind 67
COc1cc(C=C2SC(=S)N(c3ccc(O)c(C(=O)O)c3)C2=O)cc(OC)c1OC	mHTT CaM bind 66
O=[N+]([O-])c1cccc(C=Nc2ccc(I)cc2)c1O	none
COc1ccccc1Oc1ncnc(-c2cc(C)cc(C)c2)c1N	none
CCN(CC)c1ccc(/C=C2\N=C(SC)SC2=O)cc1	mHTT CaM bind 64.0
COc1ccc(C(NC(=O)CCc2ccccc2)c2ccc3cccnc3c2O)cc1OC (configuration not stated)	mHTT CaM bind 100
COc1ccc(N2CCN(C(=O)C34CC5(C)CC(C)(CC(C)(C5)C3)C4)CC2)cc1	mHTT CaM bind 54
COc1ccc(NCN2C(=O)S/C(=C\c3ccccc3OC)C2=O)cc1	mHTT CaM bind 52
Cc1cc(C)n(C(CC(=O)O)C(=O)O)n1 (configuration not stated)	none
COc1cc2c(cc1OC)C(COc1ccc(F)cc1)N(C(=O)c1ccccc1OC)CC2 (configuration not stated)	mHTT CaM bind 81
COc1ccc(/C=C2\SC(=O)N(CNc3ccccc3OC)C2=O)cc1	none
COCC1CCN(C(=O)c2cccnc2N2CCNC(c3ccccc3)C2)CC1 (configuration not stated)	none
O=C(Cc1csc(Nc2ncccn2)n1)NCc1cccs1	none
CC(=O)c1c(C(C)=O)c(C)n(-c2cc(C)c(C)cc2N)c1C	none
O=[N+]([O-])c1ccc(NN=C2CCOc3ccc(F)cc32)cc1	none (no result: mHTT CaM bind)
CCN1CCn2cc(C(=O)N3CCN(c4ccccc4)CC3)nc2C1	none
Cc1ccc(N2C(=O)CC(N3CCc4ccccc4C3)C2=O)cc1C (configuration not stated)	none
Cc1ccc(N=C2C(=O)Nc3ccc(C)c(Br)c32)cc1	none
Cc1cc(C)c(NC(=O)c2cc(S(=O)(=O)NCc3ccccc3)ccc2F)c(C)c1	none
Cc1ccc(C(=O)N2CCCC(c3ccnc(Nc4ccc(F)cc4)n3)C2)s1 (configuration not stated)	mHTT CaM bind 82.3
Cc1ccc(S(=O)(=O)Nc2cccc3ccc(-n4nc(C)cc4C)nc23)cc1	Pf apPOL inh 60
Cc1cc2oc(C(=O)Nc3ccccc3[N+](=O)[O-])c(C)c2cc1C	none
COc1ccc2nc(NC3=NC(c4ccccc4)CC(=O)N3)nc(C)c2c1 (configuration not stated)	mHTT CaM bind 54, Pf apPOL inh 60
COc1ccc(C(=O)Nc2cccc(C)n2)c(OC)c1OC	none
COCCn1cc2c3c(cccc31)CN(C(=O)c1cccc(F)c1)CC2	mHTT CaM bind 53.9
Cc1cccc(C)c1N=Cc1[nH]c2ccc(Br)c(Cl)c2c1O	none
Cn1nc(C(=O)NCc2ccc(Cl)cc2)c2c1CCN(C(=O)c1c(F)cccc1F)C2	mHTT CaM bind 57.9
NS(=O)(=O)c1ccc2c(c1)C1C=CCC1C(c1ccc(Br)cc1)N2 (configuration not stated)	mHTT CaM bind 84
COc1nn(C)cc1C(=O)Nc1ccccc1SC	none
CC1CCc2c(sc3nnn(CC(=O)Nc4ccc(F)cc4)c(=O)c23)C1 (configuration not stated)	none
COC1=CCCC2C=CC3C(CCC4(C)C3CCC43CCC(=O)O3)C12C (configuration not stated)	none
CC1=C(C(=O)Nc2cccc(C(F)(F)F)c2)C(c2ccc(N(C)C)cc2)C2=C(CCCC2=O)N1 (configuration not stated)	mHTT CaM bind 57
O=C(CN1C(=O)C2CCCN2C(=O)c2cc(F)ccc21)Nc1cccc(F)c1 (configuration not stated)	none
CN1CCC(NC(=O)c2ccc3c(c2)N(C(=O)c2ccc(F)cc2)CC3)CC1	none
Cc1ccc2nc(-c3cccn3C)cc(C(=O)N3CCC(C(N)=O)CC3)c2c1	none

Screens from PubChem BioAssay.
